Measured values from PubChem BioAssay AID651702 (NMMLSC, 2012).
The campaign covered roughly 360,000 compounds. About 2,400 (0.67%) were called active.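 Rule for the calls: active = inhibition above about 55% (limit read from the data); inconclusive = no clear call, values can overlap the other calls; inactive = the rest.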 What follows is part of a selection rich in actives, with near analogues and random picks from the rest.

Assay: LAMP-1 surface exposure blockers, TALL-104 cells – cell-based, flow cytometry, MLPCN library, primary screen (AID 651702)
Conditions: TALL-104 LAMP-1 surface exposure, at 10 µM, hits give high values
In the case of `CC(=O)OC1C2(CC3N4C(=O)C5(CO)SSC4(CC31O)C(=O)N5C)OC(C)C(C)(C)C2=O` (stereo not given), the inhibition is reported as 74.7% (active).
In the case of `Cc1cccc(NC(=O)N2CC3CC(C2)c2cccc(=O)n2C3)c1` (stereo not given), the inhibition is reported as -2.7% (inactive).
In the case of `O=C(CCCn1c(=O)[nH]c2cc(Cl)ccc2c1=O)N1CCC2(CC1)OCCO2`, the inhibition is reported as 2% (inactive).
In the case of `CCOC(=O)[C@]12Cc3ccccc3[C@H]1N(C1CCCCC1)C(=O)c1cc(OC)ccc12`, the inhibition is reported as 57.3% (active).
With `COc1ccc(CNCCc2c[nH]c3ccccc23)cc1OC` the inhibition was 21.9% (inactive).
In the case of `CCOP(=S)(OCC)C(O)CCCCCn1c(=O)c(F)cn(C2CCCO2)c1=O` (stereo not given), the inhibition is reported as 1.5% (inactive).
For `COc1cc(-n2c(=S)[nH]c3ccc(C)cc3c2=O)c(Cl)cc1Cl`, the inhibition was 1.2% (inactive).
For `CNCC[C@H](Oc1ccc(C(F)(F)F)cc1)c1ccccc1`, the inhibition was 10% (inactive).
In the case of `O=C1NC(=O)N(Cc2ccco2)C(=O)/C1=C\c1ccc(-c2ccc(F)cc2)o1`, the inhibition is reported as 76.4% (active).
For `CCOC(=O)C1CN(C)CCC1=O` (stereo not given), the inhibition was -3.9% (inactive).
In the case of `COc1ccccc1CN1CCN(C(=O)Cc2ccccc2)CC1`, the inhibition is reported as 24.2% (inactive).
For `COc1ccc(CNCCc2ccc3c(c2)OCO3)c(OC)c1OC`, the inhibition was 5.7% (inactive).
With `CN1CCC(OC(=O)c2cccc(F)c2)CC1` the inhibition was -4.7% (inactive).
For `O=c1[nH]c(CN2CC=C(c3ccccc3)CC2)nc2scc(-c3cccs3)c12`, the inhibition was -1.3% (inactive).
For `COc1ccc(Br)cc1CNCCc1cccc(Cl)c1`, the inhibition was 75.9% (active).
In the case of `Cc1cc(N2C(=O)C3CCCN3C2c2ccc(Cl)c(Cl)c2)no1` (stereo not given), the inhibition is reported as 1.1% (inactive).
In the case of `CCOc1ccc(-c2cc(C)[n+](CCN(CC)CC)c(-c3ccc(OCC)cc3)c2)cc1`, the inhibition is reported as 77.5% (active).
In the case of `CN1CCC[C@@H]1CCO[C@](C)(c1ccccc1)c1ccc(Cl)cc1`, the inhibition is reported as 3.8% (inactive).
For `COC(=O)C1=C(c2ccc(Cl)c(C(F)(F)F)c2)C[C@@H]2CC[C@H]1N2C(=O)NC(C)C`, the inhibition was -10.7% (inactive).
In the case of `Cc1cccc(OP(=O)(Oc2cccc(C)c2)OC(c2ccccc2)C(F)(F)F)c1` (stereo not given), the inhibition is reported as 0.4% (inactive).
For `CCCCCCCCCCCCn1ccc(=N)cc1`, the inhibition was 27.1% (inactive).
With `O=[N+]([O-])c1ccc(C2C3C(c4ccccc4)=NC4(CCCCC4)N32)cc1` (stereo not given) the inhibition was 0.6% (inactive).
With `COc1ccc(-n2c(O)c(C(C)=Nc3ccc4c(c3)CCC4)c(=O)[nH]c2=O)cc1` the inhibition was -0.2% (inactive).
For `O=C1NC(=O)N(CCc2ccc(F)cc2)C(=O)/C1=C/C=C/c1ccccc1`, the inhibition was 57.4% (active).
With `O=C(Nc1cccc2ccccc12)N1CCC2(CC1)OCCO2` the inhibition was -7.6% (inactive).
In the case of `OC1/C(=C/c2ccc(C(F)(F)F)cc2)N2CCC1CC2` (stereo not given), the inhibition is reported as -6.5% (inactive).
In the case of `Cc1ccc(CN2CCCC(C(=O)c3ccc4c(c3)OCO4)C2)cc1C` (stereo not given), the inhibition is reported as -2.3% (inactive).
With `O=C(CCNS(=O)(=O)c1ccccc1)Nc1ccc(Cl)cc1C(=O)c1ccccc1` the inhibition was -5.4% (inactive).
With `CCOC(=O)[C@]12Cc3cc(OC)ccc3[C@H]1N(C(C)C)C(=O)c1ccccc12` the inhibition was 3.3% (inactive).
For `COCc1cc(OC(=O)N(C)C)nc(-c2ccc(C)c(Cl)c2)n1`, the inhibition was -8.4% (inactive).
